Screens deposited in PubChem by several laboratories.
Rce1 inh – inhibitors of yeast Ras-converting enzyme. Q03530. yeast membranes, quenched prenylated peptide cleavage fluorescence. calls only. 0.27% of 290,000 active;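 active means fall in fluorescence gain of 50% or more versus controls, with final raw signal at or below 3038400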;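 further: plate controls were neutral control wells for no effect and wells lacking membranes for full effect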
Target sequence (Q03530 whole entry, looked up): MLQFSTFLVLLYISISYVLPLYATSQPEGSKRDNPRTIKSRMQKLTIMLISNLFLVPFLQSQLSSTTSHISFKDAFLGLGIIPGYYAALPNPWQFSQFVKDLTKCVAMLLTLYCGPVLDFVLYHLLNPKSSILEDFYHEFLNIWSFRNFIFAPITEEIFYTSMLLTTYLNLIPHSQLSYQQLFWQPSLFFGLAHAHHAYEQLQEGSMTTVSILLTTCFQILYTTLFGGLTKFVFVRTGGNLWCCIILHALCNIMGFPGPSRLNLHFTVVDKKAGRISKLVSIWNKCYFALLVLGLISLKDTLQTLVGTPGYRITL
PLCg1 inh – blocks human PLC-gamma1 enzyme activity. P19174. purified PLC-gamma1, fluorogenic substrate, fluorescence. inhibition, % at 12.2 µM. 0.84% of 370,000 active. AID 720700
ADAM17 inh – inhibits human ADAM17; inhibition, % at 6.95 µM; 0.83% of 370,000 active; recombinant ADAM17, EDANS/DABCYL FRET peptide cleavage; P78536;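 active means inhibition above the mean of compounds lying between control limits plus 3 SD, set per campaign, cut at about 8.5% in these data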;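 further: 0% = DMSO-only wells as the low control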
ADAM10 inh – inhibits human ADAM10; inhibition, % at 7 µM; 0.62% of 370,000 active; AID 720582; recombinant ADAM10, EDANS/DABCYL FRET peptide cleavage, 3 h;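 active means inhibition above a per-campaign cutoff equal to the mean of compounds falling between control-based bounds plus 3 SD, cut at about 20% in these data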;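 further: 0% = DMSO wells while the 100% control is not disclosed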
PLCb3 inh – blocks human PLC-beta3 enzyme activity. Q01970. Purified PLC-beta3, fluorogenic substrate, fluorescence. inhibition, % at 12.2 µM. 0.18% of 370,000 active. AID 720704; in the data active means inhibition above about 11%;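 further: 0% = median of compound wells on plate and 100% = full blocker control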
PLCg1 ctr – inhibits human PLC-gamma1 in PLC-beta3 counter-screen. shares compounds with PLCg1 inh. purified PLC-gamma1, fluorogenic substrate, fluorescence. inhibition, % at 12.3 µM. 3.1% of 3,300 active. AID 743258
PLCbeta3 conf – confirmation of human PLC-beta3 inhibitors | shares compounds with PLCg1 inh | purified PLC-beta3, fluorogenic substrate fluorescence | inhibition, % at 12.3 µM | 1% of 3,300 active; in the data active means inhibition above about 11%
* = called active by the depositor; i = inactive; . = no result given. Sampled rows, rich in hits. Any-hit rate of the full collection: about 2.1%. Unless noted, no stated cut-off is given here; in the data, active means inhibition above about 9.5%; inactive means the rest.

SMILES	Rce1 inh	PLCg1 inh	ADAM17 inh	ADAM10 inh	PLCb3 inh	PLCg1 ctr	PLCbeta3 conf
O=C(CSc1nnc(-c2ccccc2Br)o1)Nc1nncs1	i	4	5	2	11*	1	-1
CC(C)C[C@@H](CN1CCC[C@H]1CN1C(=O)C(=O)NC[C@@H]1Cc1ccc(O)cc1)N1C[C@H](Cc2ccccc2)N(CC2CCCCC2)C(=O)C1=O	.	10*	0	-6	-4	-5	-3
COC(=O)c1cccc(OC[C@@H](O)CN2CCC(C(O)(c3ccccc3)c3ccccc3)CC2)c1	.	11*	7	2	9	7	-4
Cc1ccccc1CN1CCC(CNC(=O)C2CCCN(c3ncnc4c3nc3n4CCCCC3)C2)CC1 (stereo unspecified)	i	2	-2	2	4	.	.
C=CC[C@@H](CC(=O)N(CCO)Cc1ccccc1)C(=O)N[C@@H](C)COC(=O)[C@@H](CC=C)CC(=O)OC(C)(C)C	.	11*	1	4	8	3	3
COc1ccc(-c2n[nH]c(=S)n2-c2cc(OC)ccc2OC)cc1	i	1	-1	0	-8	.	.
CC(C)(C)OC(=O)C[C@H]1C/C=C\C[C@@H](CC(=O)N(CCO)Cc2ccccc2)C(=O)N2CCC[C@@H]2COC1=O	.	0	9	7	11*	-5	-2
O=C(c1cc(COc2ccc(-n3cncn3)cc2)on1)N1CCCC1	i	14*	3	-4	-2	1	2
N#CCCSCc1ccc(C(=O)O)o1	i	4	0	-2	6	.	.
N=C1/C(=C\c2ccc(-c3cccc(C(=O)O)c3)o2)C(=O)N=C2SC=C(c3ccccc3)N12	i	-27	-21	-70	-57	.	.
O=C(Nc1ccc(F)cc1F)c1c(C(F)(F)F)ccnc1Oc1ccccc1	i	11*	3	10	1	-5	1
CCOc1ccccc1C(=O)N/N=C/c1cccc2cccnc12	i	14*	-2	-4	7	-7	-1
O=c1c(O)cccc2cc(O)c(O)c(O)c12	i	46*	-1	-1	5	30*	1
CCOc1ccccc1C(=O)N(Cc1cccs1)C1CCS(=O)(=O)C1 (stereo unspecified)	i	2	-1	6	4	.	.
Cc1nc(N2CCOCC2)[nH]c(=O)c1[N+](=O)[O-]	i	13*	3	14	-2	1	2
CCOC(=O)c1c(NC(=O)C2C3CCC(O3)C2C(=O)O)sc(C)c1-c1ccc(F)cc1 (stereo unspecified)	i	-3	-7	-4	-3	.	.
COc1ccc(NC(=O)Cn2c(CCC(=O)O)ccc2-c2ccccc2)cc1	i	-9	-13	-42	-16	.	.
Cc1onc(C(=O)N2CCN(C(c3ccccc3)c3ccccc3)CC2)c1Br	.	2	4	14	3	.	.
COC1CCN(C(=O)c2cc(COc3ccc(-n4cncn4)cc3)on2)CC1	i	0	1	-1	-4	.	.
COC(=O)[C@@H]1C[C@@H]2CC[C@@H](O)C[C@@H]2N1Cc1ccccc1OS(=O)(=O)c1ccc(C)cc1	i	-3	-1	-4	-7	.	.
Cn1c(SCC(=O)N2CCOCC2)nnc1-c1ccccc1	i	9	7	7	12*	-4	-2
CCCCOCCCNC(=O)C[C@H]1C[C@@]2(C(=O)OC)C(=C[C@H](C3CCCC3)O[C@@H]2C)N(Cc2ccc(Cl)cc2Cl)C1=O	.	0	-2	-3	4	.	.
COc1ccc(S(=O)(=O)N2CCOCC2)cc1C(=O)NC1CCCCCC1	.	12*	1	4	2	-5	0
O=C(OCc1cn(Cc2ccccc2F)nn1)N1CCCC1	.	1	-2	8	1	.	.
CCc1cccc(NC(=O)c2ccc(Cn3nc(C)cc3C)o2)c1	i	9.8*	1	7	4	-6	-1
SMILES	Rce1 inh	PLCg1 inh	ADAM17 inh	ADAM10 inh	PLCb3 inh	PLCg1 ctr	PLCbeta3 conf
O=C(Nc1ccn(CCOC(=O)c2ccccc2)c(=O)n1)c1ccccc1	.	2	3	5	4	.	.
CC1=NN(c2ccccc2)C(=O)/C1=C/c1ccc[nH]1	i	3	7	8	5	.	.
CC(=O)Nc1ccccc1NC(=O)C/C(C)=N/NC(=O)c1ccc([N+](=O)[O-])c(Cl)c1	i	1	1	2	-47	.	.
CCC(C)[C@H](NC(=O)[C@@H]1Cc2ccccc2CN1)C(=O)NCc1ccc(C)cc1 (stereo partly specified)	.	9.8*	7	-7	-5	0	-1
Cc1cc(F)cc(-c2cc(C(=O)NCc3ccccn3)[nH]n2)c1	.	5	1	1	3	.	.
Oc1ccc(C[C@H]2CN([C@@H](Cc3ccccc3)CN3CCC[C@@H]3CN3C(=S)NC[C@@H]3Cc3ccccc3)C(=S)N2CC2CCCCC2)cc1	.	4	2	-17	0	.	.
O=C(CSc1nc2ccccc2c(=O)n1-c1ccc(Cl)c(Cl)c1)Nc1ccc2c(c1)CCC2	.	11*	3	-2	4	-7	-4
COc1cc2cc(-c3ccc(O)cc3O)nc(C)c2cc1OC	i	13*	-4	10	-6	-4	0
CCOC(=O)/C=C/COc1ccccc1[N+](=O)[O-]	i	1	-5	0	-7	.	.
Cc1ccc([C@H]2N[C@]3(CCCN(Cc4ccco4)C3=O)[C@H]3C(=O)N(Cc4ccccc4)C(=O)[C@@H]23)cc1	.	12*	3	0	3	0	-4
Cc1[nH]c2ccccc2c1CC(=O)Nc1ccc(Nc2cccnc2)c(-c2ccc(OC(F)(F)F)cc2)c1	.	-14	-2	-8	-18	.	.
CC(=O)Nc1c([N+](=O)[O-])cc2[nH]c(=O)[nH]c2c1[N+](=O)[O-]	i	12*	3	-4	12*	-7	0
O=S(=O)(c1ccc(NC(=S)N/N=C/c2ccc(O)c(O)c2)cc1)N1CCOCC1	i	-12	-3	-4	-23	.	.
O=S(=O)(O)c1ccc(N=NNc2ccc(Br)cc2)cc1	i	9.8*	-3	9	-8	-6	-7
COc1ccc(OCCCC(=O)Nc2ccc(N3CCCCC3)cc2)cc1	i	10*	2	1	10	-3	0
CCCCN1CNC(=S)N(c2ccccc2OCC)C1	i	11*	0	1	3	1	4
CCOc1cc(/C=C2/C(=O)N(c3ccccc3)N=C2C)ccc1OC(=O)c1ccco1	i	10*	3	-1	3	-4	-3
